# Compounds without any hit were thinned out: in the full panel of roughly 83,000, 20% have a hit.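 Percent growth is the endpoint: 0 to 100 indicates growth inhibition (40 means 60% inhibition), 0 means no net growth, and negative values indicate cell death.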 A number with no mark means an inactive call. The source made the active and inactive calls.
# Test system: RPMI-8226 leukemia
# Experiment: NCI-60 one-dose screen, 48 h (100 = growth as untreated, 0 = no growth, -100 = all killed)
# Conditions: 10 µM unless noted
# Description: Growth inhibition of the RPMI-8226 human tumor cell line is measured as a screen for anti-cancer activity. Cells are grown in 96 well plates and exposed to the test compound for 48 hours. Compounds are tested at a single concentration, which is 10^-5 M for most compounds. The reported endpoint is percent growth (GI% or GIPRCNT), where numbers from 0 - 100% represent growth inhibition, and numbers from -100% - 0 represent cell death. For example, a value of 40 represents 60% growth inhibition. A value of 0 means no net growth occurred over the course of the experiment. A value of -40 indicates 40% of cells at the beginning of the experiment died by the end of the experiment. A value of -100 means all cells are dead at the end of the experiment.
# NCI-60 Human Tumor Cell Lines Screen was performed using the standard one-dose NCI protocol, which is described in more detail at https://dtp.cancer.gov/discovery_development/nci-60/default.htm.
# Compounds with GIPRCNT values below 10 were considered active. Activity score was based on GIPRCNT using the following formula: […]
# Score is 0 for GIPRCNT values of 100 or above, 50 for GIPRCNT values of 0, and 100 for GIPRCNT values of -100.
row,SMILES,growth
1,CCC(CC)NCC(C)(C)O,107%
2,Cc1ccc(C(=O)/C(=C/c2ccc([N+](=O)[O-])cc2)SCc2ccc(Cl)cc2)cc1,-32.7% (active)
3,CCCCCCNC(=O)Oc1ccc(/C(=C(\C)c2ccccc2)c2ccc(OCCN3CCCCC3)cc2)cc1,39.6%
4,CN1CCN(c2ccc(NC3=C(Cl)C(=O)c4ncccc4C3=O)cc2C(F)(F)F)CC1,-4.52% (active)
5,COc1cc2nc(-c3ccc(C(F)(F)F)cc3)cc(OCCCN3CCCC3)c2cc1OC,21.6%
6,OC(c1cccc(C(F)(F)F)c1)c1cnccc1NC1CCCCC1 (stereo not given),29.9%
7,NC(=S)N1N=C(c2ccccc2)CC1c1cn(-c2ccccc2)nc1-c1ccc(OCc2ccccc2)cc1 (stereo not given),90.9%
8,COc1cc2c(c(O)c1Cl)C(=O)c1c(O)cc(C[C@H](C)O)cc1[C@H]2[C@H]1c2cc(C[C@H](C)O)cc(O)c2C(=O)c2c1cc(OC)c(Cl)c2O,14.1%
9,C=C1C(=O)O[C@H]2[C@H]1CC/C(CNC(=O)c1cccc3ccccc13)=C\CC[C@@]1(C)O[C@@H]21,2.93% (active)
10,CCOC(=O)C1=C(C)NC(SCc2cc(=O)oc3ccc(F)cc23)=N[C@@H]1c1cccc2ccccc12,90.5%
11,CC(=O)Nc1cccc(-c2ccc3c(c2)NC(=O)/C3=C\c2ccc[nH]2)c1,15.8%
12,Cc1nc2sccn2c1-c1cn2ccsc2n1,65%
13,COc1cccc2c1c1nc3cc(C)c(C)cc3nc1n2CCN(C)C,-8.21% (active)
14,COc1ccc(N2CCN(c3ccc(NC4=C(Cl)C(=O)c5ncccc5C4=O)cc3)CC2)cc1,35.5%
15,CCN(Cc1ccccc1)c1ccc(C=O)cc1,90.4%
16,CC/C(=C\c1ccc(OC)cc1)C(=O)c1ccc(OC)cc1,32.2%
17,COc1cc(C=O)ccc1OC1OC(COC(C)=O)C(OC(C)=O)C(OC(C)=O)C1OC(C)=O (stereo not given),92.1%
18,CCN(CC)CCCC(C)Nc1cc(O)cc2cccnc12 (stereo not given),97.3%
19,O=C(Cn1c(C(=O)c2ccccc2)nc2ccccc21)c1ccc(F)cc1,28.7%
20,O=C(CCN1CCCC1)Nc1ccc2c(NCCCCc3ccccc3)c3ccccc3nc2c1,-42.7% (active)

row,SMILES,growth
1,COc1cc(C2C3=C(COC3=O)N(CCO)c3cc4c(cc32)CCC4)cc(OC)c1OC (stereo not given),17.9%
2,CCCCCCCCO/N=C\c1c2c(O)c3c(O)c(C)c4c(c3c1O)C(=O)C(C)(O/C=C\C(OC)C(C)C(OC(C)=O)C(C)C(O)C(C)C(O)C(C)/C=C\C=C(\C)C(=O)N2)O4 (stereo not given),9.95% (active)
3,COc1cc(/C=C\c2cc(OC)c(OC)c(OC)c2)cc(N)c1OC,89.7%
4,CCN(CC)CCn1c(=O)c2cc(OC)c(OC)cc2c2ccc3cc4c(cc3c21)OCO4,3.16% (active)
5,Cc1c(C(=O)NCCC(=O)NO)sc2ncnc(Nc3ccc(NC(=O)Nc4cccc(C(F)(F)F)c4)cc3)c12,102%
6,CC(c1ccccc1)C(C(=O)c1ccccc1)c1ccccc1 (stereo not given),107%
7,COc1cccc(-c2cc(C(=O)Nc3ccc(/C=C/c4ccc(OC5CCN(C)CC5)cc4)cc3)ccc2OC)c1,-32.7% (active)
8,N/C(=N\C(N)=N\c1nc2ccccc2s1)c1ccnc(Br)c1,23.6%
9,COc1ccc2c(c1)oc1c(C)c3c(c(C)c12)C(=O)N(N)C3=O,59.5%
10,COc1ccc(C(=O)c2cc(C)c(OC)c(C)c2)c(OC)c1NC(C)=O,21.2%
11,CCc1c(Cl)nc(N)nc1Nc1ccc(C)c(C)c1,104%
12,CC1(C)NCCC[C@]2(C)[C@H]3CC[C@@H]4[C@H]5[C@H](C(=O)/C=C/c6ccco6)CC[C@]5(CO)CC[C@@]4(C)[C@]3(C)CC[C@@H]12,44.2%
13,O=C(Cn1c[n+](CC(=O)c2ccc(-c3ccccc3)cc2)c2ccccc21)Nc1cccc2cccnc12,-30.2% (active)
14,Cc1nc2ccc(Cl)cn2c1-c1nnc(SCc2ccc([N+](=O)[O-])cc2)o1,81.9%
15,O=C(Nc1ncc(Cc2cc(Cl)ccc2Cl)s1)c1cccs1,57.2%
16,O=Cc1cc2ccccc2nc1Oc1ccc(C(F)(F)F)cc1,33%
17,CCCCCN1C=C/C(=C\C(=O)N(C)c2ccccc2Br)c2ccccc21,73.6%
18,COC(=O)N[C@H]1CCc2c(Cl)c(OC)c(OC)c(OC)c2-c2ccc(SC)c(=O)cc21,-5.28% (active)
19,COc1cc(C2=NN(C(C)=O)C(c3cc(OC)c(OC)c(OC)c3)C2)ccc1O (stereo not given),-27.5% (active)
20,COc1cc2c(=O)n(CCN(C)C)c3c4cc5c(cc4ccc3c2cc1OC)OCO5,-27.7% (active)

# From PubChem BioAssay (NCI)
